About 30 (0.1%) of roughly 23,000 compounds showed an effect of 50% or more. Only a selection was taken, and strong results are over-represented in it overall. Potency and affinity values are given separately.

The assay has as its system Pseudomonas aeruginosa. The settings on record: Concentration 300 ug.mL-1; ASSAY_TEST Inhibition of Bacterial Growth; detection method Absorption (OD600); MEDIA CAMHB; plate type 384well; NBS; CORNING #3640; time 18 hr.
For `CSCc1noc(CN2CCC(=O)NCC2C)n1` (stereo not given), the Inhibition (commonly the change of the read-out against control, counted positive when it falls) amounted to 2.5%.
Take `CCc1n[nH]c(=O)n1CC`: the Inhibition worked out at 16.77%.
The figure for `O=C1C=CC(=O)N1C1CCCCC1` is 14.45%; for `O=C(c1cc(F)ccc1Br)N1CCNCC1` it is -21.94%.
In the case of `CNCc1ncc(C)c(OC)c1C` it was 22.51%; in that of `CC(=O)NCc1ccc(C(=O)CSc2ccccn2)s1`, 23.63%; in that of `CN(Cc1cccc(C#N)c1)C(=O)C1CC1`, 11.31%.
In the case of `CN(C)S(=O)(=O)NCc1ccc(Cn2ccnc2)cc1` it was -10.43%; in that of `CC(=O)NCCCNCc1ccc(Br)c2cccnc12`, 29.22%.
`OCc1cccc2ncccc12`: the Inhibition is recorded as -43.09%.
In the case of `NC(=O)CCNCc1ccc(Cl)c2cccnc12` it was 17.51%; in that of `NC(=O)C1(NCc2ccc(Br)c3cccnc23)CC1`, 4.47%; in that of `O=C(c1nnsc1-c1ccc(Cl)cc1)N1CCSCC1`, -1.35%.
Take `CN(C)CCCC(=O)N1CCCC(CO)(CC2CC2)C1` (stereo not given): the Inhibition was -1.87%.
Turning to `CC1CCN(C(=O)CCN2C[C@H](C3CC3)[C@@H](N)C2)CC1`, the Inhibition turned out to be 0.49%.
As for `OC(CN1CCn2ccnc2C1)c1ccc(Cl)cc1` (stereo not given), the Inhibition is given as -6.36%.
Take `CSCCC(O)C(=O)NCCc1scnc1C` (stereo not given): the Inhibition is given as -25.65%.
The figure for `COCCN(Cc1ccccn1)C(=O)CC1CCNC1` (stereo not given) is -0.17%; for `CN1CCOC[C@H]2CCN(C(=O)c3cccs3)C[C@H]21` it is -22.95%; for `CNC(=O)C(C)Sc1nccn1-c1ccc(OC)cc1` (stereo not given) it is 17.22%.
Consider `N#Cc1cccc(CN2CCCC(O)C2)c1` (stereo not given), for which the Inhibition came out at 9.18%.
`CN(CCNC(=O)c1cnc[nH]1)Cc1ccc(F)cc1`: the Inhibition was found to be 37.03%.
The figure for `CNC1(C(=O)OC)CCCCC1` is -2.18%.
In the case of `Cc1cc(NC(=O)CSCC(=O)N2CCC2)no1` it was 7.6%; in that of `CCOC(=O)c1nc(C)n(C)n1`, 10.82%; in that of `c1cc2c(cc1CNc1nnc(C3CC3)o1)OCCO2`, -5.88%.
The figure for `O=C(CCCc1cn[nH]c1)N1CCc2ccccc2C1` is 6.06%.
On to `CCCC(C)NC(=O)c1coc(C)n1` (stereo not given), for which the Inhibition is reported as -6.54%.
With `CCN(CC(C)C#N)C(=O)c1ccc(Br)o1` (stereo not given), the Inhibition is given as -3.61%.
Take `COC(=O)[C@@H]1CCN[C@@H]1C(C)C`: the Inhibition worked out at 12.69%.
Turning to `C1CN(C2CCN(c3nnc(C4CC4)o3)CC2)CCS1`, the Inhibition was found to be 8.74%.
The figure for `C=C(C)CNC(=O)Nc1cccc(N2CCNC2=O)c1` is -38.18%; for `CCc1ccc(CN(CCO)Cc2nccn2C)nc1` it is -17.17%.
The figure for `Clc1ccc(-c2noc(CN3CCCNCC3)n2)cc1` is 46.35%; for `NC(=O)c1cc(N2CCCC2)ccn1` it is -17.78%; for `Fc1ccc2[nH]cnc2c1` it is 26.41%.
The figure for `CNCCC1CCCO1` (stereo not given) is 6.91%; for `CNC1CC(=O)N(Cc2ccccc2)C1=O` (stereo not given) it is -1.73%.
As to `CC1(C)C[S+]([O-])CCN1C(=O)c1cccc(F)c1Cl` (stereo not given), the Inhibition was determined as 17.16%.
In the case of `CCN(CC)C(=O)[C@@H]1C[C@@H](N)CN1C(=O)CS(C)(=O)=O` it was 7.51%.
In the case of `Nc1ncn(S(=O)(=O)c2ccccc2)n1` it was -6.3%; in that of `Cc1n[nH]cc1CNCc1ccc(-n2ccnc2)nc1`, 0.04%.
In the case of `O=C(CC1CCCN1)c1ccco1` (stereo not given) it was 24.64%.
Turning to `CC(O)C(=O)NC(N)=O` (stereo not given), the Inhibition is given as 10.69%.
The figure for `O=c1ccoc2ccc(F)cc12` is 24.86%; for `CCCn1cnnc1CNCC(=O)Nc1cnccn1` it is 7.89%.
The figure for `CNC(=O)NC(=O)C(C)N1CCN(c2nccs2)CC1` (stereo not given) is 0.51%; for `CCCc1nnc(N2CCC3(CC2)OCC(C)O3)s1` (stereo not given) it is -23.27%.
For `CC(C)NC(=O)c1cn(Cc2ccc(Cl)cc2)nn1`, the Inhibition is given as 37.8%.
Consider `CCOC(=O)CNC(=O)N1CCn2cccc2C1C` (stereo not given), for which the Inhibition was -25.66%.
For `O=C(Cc1ccsc1)N[C@@H]1CCOC[C@H]1OCCO`, the Inhibition came out at 1.98%.
The figure for `c1ccc(C2=NN=C(NC3CC3)SC2)cc1` is 6.85%; for `O=C(Cc1cccc(O)c1)NCCn1cc(Cl)cn1` it is -17.42%.
As for `COc1cc(C(=O)N[C@@H]2CC[C@@H](N)C2)ccc1F`, the Inhibition stood at 12.15%.
The figure for `N[C@@H]1CCOc2c(F)ccc(F)c21` is 32.11%.
As to `CC(Sc1ccccc1Cl)C(=O)NCC(=O)N(C)C` (stereo not given), the Inhibition was 4.5%.
In the case of `CCC(c1ccc(F)cc1)N1CC[S+]([O-])CC1` (stereo not given) it was 11.41%.
Regarding `NS(=O)(=O)N(Cc1cccnc1)Cc1ccco1`, the Inhibition is given as 8.52%.
In the case of `COCCNCC(=O)Nc1cccc(CSC)c1`, the Inhibition is reported as 7.12%.
The figure for `CCn1nc(C)c(CN2CCCCC(N)C2)c1C` (stereo not given) is 14.9%.
Consider `O=C(CCN1CCC(CO)CC1)Nc1ccccc1F`, for which the Inhibition is 3.62%.
In the case of `Cc1noc(CN2CCN(S(C)(=O)=O)CC2)n1` it was -16.86%.
Consider `CCS(=O)(=O)c1cncnc1N`, for which the Inhibition was 19.95%.
The figure for `Cc1noc(C)c1CCC(=O)NC(C)c1ccccn1` (stereo not given) is -45.2%.
The figure for `Cc1cc(C)cc(N2CCNCC2=O)c1` is 2.16%; for `NC(=O)C1=NOC(CNCc2ccccc2Cl)C1` (stereo not given) it is 23%.
With `Cc1cc(C(=O)N[C@@H]2CCOC[C@H]2O)sc1C`, the Inhibition is 10.73%.
In the case of `COc1ccc2[nH]c(CCCN)nc2c1` it was 28.12%; in that of `N[C@H]1CCCNC1=O`, 19.57%; in that of `CCc1nc(CNC(=O)C2CCCO2)cs1` (stereo not given), 6.65%.
`CCS(=O)(=O)NC1CCN(C(=O)c2cccc(F)c2)C1` (stereo not given): the Inhibition came to 13%.
As for `Cc1noc(CN(C)CCC2CCOCC2)n1`, the Inhibition was -10.62%.
In the case of `O=C(NCc1ccc2c(c1)OCCCO2)c1cscn1` it was 14.64%; in that of `NC1CC(=O)Nc2ccccc21` (stereo not given), 18.18%; in that of `CC(C)C[C@@H](N)C(=O)NCc1ccc2nsnc2c1`, 6.42%.
In the case of `CC(C)C(=O)NC1CCCNC1` (stereo not given) it was -0.49%.
Turning to `N#Cc1ccc(NCc2ccccc2F)nc1`, the Inhibition was determined as 16.68%.
In the case of `Cn1cnnc1CCNC(=O)c1cc(Cl)c(Cl)n1C` it was 15.17%; in that of `COCCC(=O)c1ccc(F)cc1`, 19.26%.
In the case of `CCN1CCCC1CNC(=O)c1c[nH]nn1` (stereo not given) it was 16.01%.
For the compound `Cc1cc(C)cc(NC(=O)CNCCCO)c1`, the Inhibition came out at 5.1%.
On to `NC1CCCc2c(F)cccc21` (stereo not given), for which the Inhibition turned out to be 23.88%.
As to `Fc1ccc2nc(N3CCCNCC3)oc2c1F`, the Inhibition is recorded as 33.45%.
The figure for `Cc1n[nH]c(C)c1NC(=O)C(C)CN` (stereo not given) is 18.11%.
On to `CN(Cc1ccc2c(c1)OCO2)C(=O)c1cncs1`, for which the Inhibition is 25.32%.

Source of the values: ChEMBL document CHEMBL4513160, “CO-ADD screening of MMV (CH) - Small Polar Library”.
